Bioassay records deposited in PubChem BioAssay by The Scripps Research Institute Molecular Screening Center.
MITF primary: inhibitors of human MITF | AlphaScreen MITF homodimerization, bead proximity signal | AID 1259374 | O75030 | inhibition, % at 2.6 µM | 650,000 tested, 0.91% active; in the data active = inhibition above about 50%
TEAD-YAP inh: TEAD-YAP interaction inhibition; HEK-TIYL cells, TEAD-Gal4/YAP UAS-luciferase luminescence; inhibition, % at 9.12 µM; 640,000 tested, 1.4% active; AID 1259422; in the data active = inhibition above about 32%
FBW7 activator: activators of human E3 ligase FBW7; AID 1259310; AlphaScreen FBW7–phospho-cyclin E peptide binding, activator screen; Q969H0; normalized activity (activation), % at 26.1 µM; 650,000 tested, 0.13% active; in the data active = normalized activity above about 1.9%;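 note: purified mutant Fbw7 with reduced substrate affinity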
GPR151 activ: activates the human receptor GPR151. Q8TDV0. PathHunter beta-arrestin GPR151 cells, luminescence. activation, % at 11.2 µM. 650,000 tested, 1% active. AID 1508602; in the data active = activation above about 4.9%
GPR151 confirm: confirmation of human GPR151 activators. shares compounds with GPR151 activ. GPR151 PathHunter beta-arrestin cells, luminescence, 90 min; % of EA-reagent control over plate median. activation, % at 11.2 µM. 6,700 tested, under 10 active. AID 1508609;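 active = mean percent activation across replicates above the confirmation screen cutoff of 4.91%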
GPR119 ag: counter-screen for GPR151 activators: effect on human GPR119; 6,700 tested, 0.3% active; activation, % at 11.2 µM; GPR119 PathHunter beta-arrestin cells, luminescence, 90 min; 0 = compound-well median, 100 = enzyme-acceptor control; shares compounds with GPR151 activ;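 active = mean percent activation in the counterscreen above 29.09%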;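 note: counterscreen on off-target GPR119 to flag nonselective hits from the GPR151 activator screen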
Target sequence (Q8TDV5 whole entry, looked up): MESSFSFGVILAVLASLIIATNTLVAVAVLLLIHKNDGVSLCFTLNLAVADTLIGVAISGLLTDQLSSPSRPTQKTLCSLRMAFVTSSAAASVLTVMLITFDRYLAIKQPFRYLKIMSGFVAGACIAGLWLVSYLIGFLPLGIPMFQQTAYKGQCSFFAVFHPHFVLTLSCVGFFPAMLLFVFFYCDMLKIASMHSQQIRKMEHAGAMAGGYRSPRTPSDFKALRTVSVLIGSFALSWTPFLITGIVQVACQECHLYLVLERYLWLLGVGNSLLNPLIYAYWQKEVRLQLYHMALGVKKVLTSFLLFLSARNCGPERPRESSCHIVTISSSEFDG
Each line names hits and unclear results; the compound was inactive in the other large screens (follow-up assays come after a bar, where shown). Sampled rows, rich in hits. Any-hit rate of the full collection: about 3.5%.

CCN(Cc1c(C(=O)OC)nnn1-c1nonc1N)c1ccccc1	GPR151 activ 5.1 | GPR151 confirm inactive | GPR119 ag inactive
COc1ccc(Oc2ccc(N3C(=O)c4cccc([N+](=O)[O-])c4C3=O)cc2)cc1	none
CCCCCn1c(SCC(=O)OCC)nc2cc(C(=O)NC3CCCCC3)ccc2c1=O	GPR151 activ 5.4 | GPR151 confirm inactive | GPR119 ag inactive
CCc1c(C)sc2nc(C(C)C)n3c(=O)[nH]nc3c12	none
COc1ccccc1C(=O)Nc1nnc(-c2ccccc2)o1	none
CC(NC(=O)C1CC1)C(c1cccs1)N1CCN(c2ccccc2)CC1 (stereo not given)	GPR151 activ 5.7 | GPR151 confirm inactive | GPR119 ag inactive
O=C(Cc1cccc2c(S(=O)O)cccc12)NC(c1ccccc1)c1ccccc1	GPR151 activ 6.8 | GPR151 confirm inactive | GPR119 ag inactive
CC(C)[C@@H](CO)Nc1ccc2ncc(-c3cccc4ccccc34)n2n1	none
O=C(CSc1ccc([N+](=O)[O-])cn1)Nc1cccc(C(F)(F)F)c1	GPR151 activ 5.6 | GPR151 confirm inactive | GPR119 ag inactive
Fc1cccc(CSc2nc(Nc3ccc4c(c3)OCO4)c3ccccc3n2)c1	GPR151 activ 5.0 | GPR151 confirm inactive | GPR119 ag inactive
COc1cccc(CN2CCC(N3CCCC3)CC2)c1OC	none
CN(C)CCN(C(=O)CCl)C1CCS(=O)(=O)C1 (stereo not given)	none
CCN(CC)CCCN(C)C(=O)Cc1nc(-c2ccc(OC)cc2)no1	GPR151 activ 5.0 | GPR151 confirm inactive | GPR119 ag inactive
Cc1cccc(OCC(O)CN2CCCCCC2)c1C (stereo not given)	GPR151 activ 9.8 | GPR151 confirm inactive | GPR119 ag inactive
COC(=O)C1=CN(Cc2ccc(Cl)cc2)C=C(C(=O)OC)C1c1cc(OC)c(OC)c(OC)c1	none
CSc1ccc(/C=C2/SC(=O)NC2=O)cc1	none
Cc1c(NC(=O)CCSc2ccc(Cl)cc2)c(=O)n(-c2ccccc2)n1C	GPR151 activ 5.2 | GPR151 confirm inactive | GPR119 ag inactive
COc1cccc(CC(C2CCN(Cc3ccccn3)CC2)N(C)C(=O)c2ccco2)c1 (stereo not given)	none
CC(C)C(=O)Nc1cccc(C(=O)Nc2cccc(Br)c2)c1	none
CN(CC(=O)NC1CCCCCC1)c1nnc(N2CCCC2=O)s1	none
Cc1ccc(NC(=O)c2cc(F)c(F)cc2Cl)cc1S(=O)(=O)N1CCOCC1	GPR151 activ 5.2 | GPR151 confirm inactive | GPR119 ag inactive
N#C/C(=C\c1nn(CCO)c(N)c1C#N)c1ccco1	none
O=C(N[C@H]1C[C@H]2C(=O)N3CCC[C@@H]3C(=O)N2C1)c1ccc(Br)cc1	none
Brc1ccc(Nc2cccnc2)nc1	GPR151 activ 11 | GPR151 confirm inactive | GPR119 ag inactive
CC(C)n1c(NCCCN2CCCC2=O)nc2c(Nc3ccc(N4CCOCC4)cc3)ncnc21	none
O=C(NCC1CCCN(Cc2nc3c(s2)CCCC3)C1)c1n[nH]c2ccccc12 (stereo not given)	none
COC(=O)COc1ccc(-c2nc3ccccc3s2)cc1OC	none
c1ccc(CN2CCC(Nc3nc(Nc4ccc5ncccc5c4)nc4c3ncn4-c3ccsc3)CC2)cc1	GPR151 activ 5.5 | GPR151 confirm inactive | GPR119 ag inactive
Nc1oncc1-c1ccc(NC(=O)C2COc3ccccc3C2)cc1 (stereo not given)	none
COc1cc(C2Nc3ccccc3NC3=C2C(=O)CC(c2cccs2)C3)cc(Br)c1O (stereo not given)	none
CCn1cc(CN2CCC3(CCC(CNC(=O)c4ccco4)O3)CC2)c(C)n1 (stereo not given)	none
Cc1c(NC(=O)c2cc(-c3ccc(Cl)c(Cl)c3)on2)c(=O)n(-c2ccccc2)n1C	GPR151 activ 8.5 | GPR151 confirm inactive | GPR119 ag inactive
COc1ccccc1/C=C/CN1CCN(Cc2cccs2)C(CCO)C1 (stereo not given)	GPR151 activ 6.9 | GPR151 confirm inactive | GPR119 ag inactive
Cc1cc(C)c(NC(=O)c2cccc([N+](=O)[O-])c2C(=O)O)c(C)c1	none
O=C(CSc1cccc[n+]1[O-])N1CCCCCC1	none
N#CC1(C#N)CC(C=O)=C(N)C1(C#N)CC(=O)C12CC3CC(CC(C3)C1)C2 (stereo not given)	GPR151 activ 14 | GPR151 confirm inactive | GPR119 ag inactive
COc1cc(Cl)cc(/C=C2\SC(=S)NC2=O)c1O	none
Cc1ccn(CCC(=O)NCC2Cc3cc(-c4cnccn4)cc(Cl)c3O2)n1 (stereo not given)	GPR151 activ 12 | GPR151 confirm inactive | GPR119 ag inactive
C=CCNC(=O)CCCCCn1c(=S)[nH]c2ccccc2c1=O	none
CSc1nnc(C)c(=O)n1COC(=O)c1cccc(Br)c1	none
CCC(C)NCCOc1ccccc1[N+](=O)[O-] (stereo not given)	none
CC(C)(C)n1nc2c(c1NC(=O)c1c(F)cccc1F)CSC2	GPR151 activ 7.6 | GPR151 confirm inactive | GPR119 ag inactive
Brc1cccc(OCCCCN2CCNCC2)c1	none
COc1ccccc1Nc1nnc(SCC(=O)Nc2sccc2C(N)=O)s1	none
O=c1nc(N/N=C/c2ccc(O)cc2)cn[nH]1	none
CSCCCNC(=O)Cn1nnnc1CN1CCCCCC1	GPR151 activ 13.4 | GPR151 confirm inactive | GPR119 ag inactive
CN(CCOc1ccccc1)Cc1nc(-c2ccccc2)no1	GPR151 activ 9.5 | GPR151 confirm inactive | GPR119 ag inactive
O=C1NC(=O)N(c2ccc(Cl)cc2Cl)C(=O)/C1=C/c1ccc(O)c([N+](=O)[O-])c1	none
CC(=O)C1C2=C(CC(C)(C)CC2=O)OC2=C1C(=O)CC(C)(C)C2	GPR151 activ 6.7 | GPR151 confirm inactive | GPR119 ag inactive
CC(C)N(C(=O)C(F)(F)F)C(C(=O)NC1CCCCC1)c1ccncc1 (stereo not given)	GPR151 activ 5.8 | GPR151 confirm inactive | GPR119 ag inactive
Cc1ccc2nc(-c3ccc(NC(=O)CSc4nnc(-c5ccccc5)n4C4CCCCC4)cc3)sc2c1	none
C/C(=N\Nc1ccc([N+](=O)[O-])cc1S(=O)(=O)N1CCOCC1)c1cccs1	GPR151 activ 6.3 | GPR151 confirm inactive | GPR119 ag inactive
O=C(N=Nc1c(O)n(CO)c2ccccc12)c1ccncc1	GPR151 activ 4.9 | GPR151 confirm inactive | GPR119 ag inactive
OC1CCN(C2CCN(c3nncc(-c4ccc(C(F)(F)F)cc4)n3)CC2)CC1	GPR151 activ 7.3 | GPR151 confirm inactive | GPR119 ag inactive
